Molecules are shown by their SMILES. Results filed as inconclusive are left out. Where a call stands in place of a potency, no number is given. The source made the active and inactive calls. Calls follow the shape of the dose curve; as a rule, active = well fitted inhibition curve with a large enough effect; inconclusive = small, poorly fitted or top-dose-only effect; inactive = no such curve, though single readings can be large or run the other way.
Potency is read from the fitted curve at half-maximal effect.

The target in the test is M-phase phosphoprotein 8 (Homo sapiens) (UniProt Q99549). The test can be described thus: qHTS Validation Assay for Inhibitors for MPP8 Chromodomain Interactions with Methylated Histone Tails (AID 488949). Also: nearly all actives have a fitted effect of over 55% in size. Particulars: AlphaScreen MPP8 binding to H3K9me3 peptide; series mostly up to 114 µM. Put shortly: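 MPP8 (50 nM) was pre-bound to 50 nM biotinylated H3(1-18)K9me3 peptide in PBS pH 7.4 with 0.01% Tween-20. Compounds were then added for 30 min at room temperature, and complex disruption was read by AlphaScreen with streptavidin donor and nickel-chelate acceptor beads.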
Chain of M-phase phosphoprotein 8 (Homo sapiens) (Q99549 whole entry, looked up): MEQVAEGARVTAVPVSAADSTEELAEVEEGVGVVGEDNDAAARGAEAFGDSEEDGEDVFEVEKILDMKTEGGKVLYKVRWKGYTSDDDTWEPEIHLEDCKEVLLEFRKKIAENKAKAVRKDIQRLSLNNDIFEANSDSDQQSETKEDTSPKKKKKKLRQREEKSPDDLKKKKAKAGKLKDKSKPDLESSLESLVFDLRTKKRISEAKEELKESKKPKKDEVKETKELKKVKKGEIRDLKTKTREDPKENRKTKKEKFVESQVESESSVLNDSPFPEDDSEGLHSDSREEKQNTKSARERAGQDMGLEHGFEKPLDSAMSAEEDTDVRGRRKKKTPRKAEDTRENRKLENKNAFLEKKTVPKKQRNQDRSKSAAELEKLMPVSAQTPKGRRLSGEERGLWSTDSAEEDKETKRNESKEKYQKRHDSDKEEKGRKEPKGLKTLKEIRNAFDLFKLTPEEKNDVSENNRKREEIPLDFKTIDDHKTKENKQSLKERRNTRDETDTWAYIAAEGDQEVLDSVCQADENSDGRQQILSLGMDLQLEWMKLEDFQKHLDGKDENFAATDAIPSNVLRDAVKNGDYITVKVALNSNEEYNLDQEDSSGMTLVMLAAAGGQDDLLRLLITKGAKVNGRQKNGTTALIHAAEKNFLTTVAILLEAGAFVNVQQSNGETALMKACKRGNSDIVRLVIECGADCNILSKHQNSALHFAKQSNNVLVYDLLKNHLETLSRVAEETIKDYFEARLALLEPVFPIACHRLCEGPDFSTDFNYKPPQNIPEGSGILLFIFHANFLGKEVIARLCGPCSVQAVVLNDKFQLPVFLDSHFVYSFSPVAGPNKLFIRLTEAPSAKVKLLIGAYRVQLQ
In general terms: In qHTS, concentration-response curves come from the screen itself.
`CN(C)C(=O)Oc1ccc[n+](C)c1`: the Potency result was “inactive”.

`CN=C(NC#N)NCCSCc1nc[nH]c1C`: the Potency result was “inactive”.

For the molecule `CC(=O)N1CCN(c2ccc(OC[C@H]3CO[C@](Cn4ccnc4)(c4ccc(Cl)cc4Cl)O3)cc2)CC1`, the Potency is 39.8 µM (active).

As for `Cc1nnc(SCC2=C(C(=O)O)N3C(=O)[C@@H](NC(=O)Cn4cnnn4)[C@H]3SC2)s1`, the Potency entry is “inactive”.

Turning to `CC[N+](CC)(CC)CCOc1cccc(OCC[N+](CC)(CC)CC)c1OCC[N+](CC)(CC)CC`, the Potency was 13.4 µM (active).

For the origin of these results see PubChem BioAssay (NCATS).
